Screening data deposited in PubChem BioAssay by National Center for Advancing Translational Sciences (NCATS).
GLP1R cytotox = cytotoxic in the GLP-1 receptor inverse agonist counter-screen | HEK293 cAMP-luciferase reporter cells, luminescence, 24 h | Potency, µM (top dose mostly 38.3 µM), without a hit: at the highest dose activity change, negative = inhibition, usual class: inhibitors | 410,000 tested, 0.13% active | AID 624418;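 note: loss of luciferase light is scored as toxicity; potency is the fitted concentration of half-maximal effect; % is set by controls: 0 for no effect and ±100 for the full control effect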
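Compound-treated cells are incubated 24 hr at 37 deg C under 5% CO2 after a 12 hour attachment period, then luciferase detection reagent is added and luminescence is measured following 12 min at room temperature; lowered signal indicates toxicity.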
GLP1R ag = GLP-1 receptor (human) agonism; 380,000 tested, 0.007% active; P43220; HEK293 GLP-1R CRE-luciferase, luminescence, 4-6 h; cells express a hypersensitive GLP-1R form; Potency, µM (highest dose often 45.6 µM), inactives show top-dose activation, hits mostly activators; note: potency is the fitted concentration of half-maximal effect; % of control where 0% means no effect
KCNH2 3.1 block = inhibitors of human KCNH2 3.1 potassium channel isoform | U2OS KCNH2 3.1, thallium flux FluxOr; active compounds read low | activity change, % (tested at about 1.8 µM) | 340,000 tested, 0.95% active | AID 720553;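 active = maximum activity change below -70%; inconclusive = maximum activity change from -70% to -50%; inactive = maximum activity change above -50%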;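 note: thallium influx rate constant from kinetic fluorescence after stimulation buffer; % is set by controls: 0 for no effect and ±100 for the full control effect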
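FluxOr-based Tl+ influx in U2OS cells transduced with KCNH2 3.1 virus; rate constants normalized to DMSO controls.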
GLS inhibitor = glutaminase GLS (human) inhibition; GLS enzymatic activity, qHTS titration; Potency, µM (doses to about 45.5 µM), inactives show top-dose activity change, negative = inhibition, most hits filed as inhibitors; 410,000 tested, 0.21% active; AID 624170; note: potency is the fitted concentration of half-maximal effect; % is set by controls: 0 for no effect and ±100 for the full control effect
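Glutamate formation by hKGA was monitored fluorometrically using coupled glutamate oxidase, HRP and Amplex Red. Substrate was added as 1 mM L-glutamine solution; incubation was 30 min at RT after an initial read.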
GLP-1R inv ag = inverse agonists of human GLP-1 receptor; HEK293 GLP-1R CRE-luciferase, luminescence, 24 h; GLP-1R form is constitutively active; P43220; Potency, µM (doses to about 38.3 µM), without a hit: at the top dose activity change, negative = inhibition, usual class: inhibitors; 410,000 tested, 1.6% active; note: potency is the fitted concentration of half-maximal effect; % is set by controls: 0 for no effect and ±100 for the full control effect; nearly all actives have a fitted effect of over 55% in size
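Constitutively active GLP-1R drives a cAMP-responsive luciferase in stably transfected HEK293 cells; test compounds are added after overnight (12 h) attachment and left 24 hr, and signal loss in luminescence marks inhibition.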
KCNH2 WT inh = blocks the wildtype human KCNH2 potassium channel; Q12809; U2OS, BacMam KCNH2, thallium flux FluxOr; active compounds read low; activity change, % at 1.84 µM; 340,000 tested, 0.37% active; AID 720551;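 active = maximum activity change below -70%; inconclusive = maximum activity change between -70% and -50%; inactive = maximum activity change above -50%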; note: % is set by controls: 0 for no effect and ±100 for the full control effect
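U2OS cells transduced with wild-type KCNH2 virus are loaded with FluxOr dye for 45 min, and thallium flux is measured in kinetic reads before and after stimulation buffer. Rate constants are normalized to DMSO controls.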
* marks the source's active call; other numbers are inactive results; ! = not confirmed by another sample. This is a sample that favours compounds with a hit; in the whole collection about 2.8% have one here. Unless noted, calls come from the whole dose curve; as a rule, active = well fitted curve in the direction sought with a large enough effect; inconclusive = small, poorly fitted or top-dose-only effect, or another doubt; inactive = no such curve, though single readings can be large; an effect the other way counts as inactive or inconclusive.

Screening Cc1oc(-c2ccccc2Cl)nc1Cn1c(SCc2cccc(F)c2)nc2cccnc21 returned GLP1R cytotox -6%, GLS inhibitor -2% and GLP-1R inv ag inconclusive.
Screening c1ccc(CNCCCNCCCCNCCCNCc2ccccc2)cc1 returned GLP1R cytotox inconclusive, GLP1R ag -5%, KCNH2 3.1 block 10, GLS inhibitor 11%, GLP-1R inv ag 2.8µM* and KCNH2 WT inh 16.
For CCN1CCN(CC(=O)Nc2sc3c(c2C#N)CCC(C)C3)CC1 (centres undefined) the results were GLP1R cytotox -9%, GLP1R ag 3%, KCNH2 3.1 block -29, GLS inhibitor -2%, GLP-1R inv ag 2µM* and KCNH2 WT inh 12.
Screening N#CCCn1cc(/C=C2\NC(=S)N(c3ccccc3)C2=O)c(-c2ccc(-c3ccccc3)cc2)n1 returned GLP1R cytotox 1%, GLP1R ag 1%, KCNH2 3.1 block 10, GLS inhibitor -10%, GLP-1R inv ag 7.9µM* and KCNH2 WT inh 1.
Screening CCOC(=O)c1cccc(NC(=O)CCn2c(-c3ccc(F)cc3)cc(C(=O)OCC)c2C)c1 returned GLP1R cytotox -1%, GLS inhibitor -11% and GLP-1R inv ag 10µM*.
For C[C@]12CC[C@@H]3c4ccc(O)cc4CC[C@H]3[C@@H]1C[C@H](O)C2O (some centres undefined) the results were GLP1R ag 6% and GLS inhibitor 4%.
`CCc1nc2ccc(C(=O)N(C)CCN(C)C)cn2c1N(C)Cc1cc2ccccc2s1` gave GLP1R cytotox -1%, GLP1R ag 6%, GLS inhibitor 23% and GLP-1R inv ag inconclusive.
FC(F)(F)c1cccc(Cc2noc(CN3CCC(c4ccncc4)CC3)n2)c1 was read as GLP1R cytotox -4%, GLP1R ag 27%, KCNH2 3.1 block -4, GLS inhibitor -6%, GLP-1R inv ag 2.5µM* and KCNH2 WT inh 14.
C=C1CCC[C@]2(C)C[C@H]3OC(=O)C(CN4CCCCC4CO)[C@H]3CC12 (some centres undefined) was read as GLP1R cytotox -10%, GLP1R ag 0%, KCNH2 3.1 block 11, GLS inhibitor -15%, GLP-1R inv ag 63% and KCNH2 WT inh 11.
For OCC1(CCOc2ccccc2)CCN(C2Cc3ccccc3C2)CC1 the results were GLP1R cytotox 4%, GLP1R ag 6%, KCNH2 3.1 block -77*, GLS inhibitor 10%, GLP-1R inv ag inconclusive and KCNH2 WT inh 15.
For Cc1cccc(NC(=O)c2ccc3nccnc3c2)c1C the results were GLP1R cytotox 2%, GLP1R ag 1%, KCNH2 3.1 block -14, GLS inhibitor 4%, GLP-1R inv ag -10% and KCNH2 WT inh 9.
CCC(=O)NC(c1ccc(OC)cc1)c1c(O)ccc2ccccc12 (centres undefined) was read as GLP1R cytotox -28%, GLP1R ag -5%, KCNH2 3.1 block 10, GLS inhibitor 8%, GLP-1R inv ag 3.5µM* and KCNH2 WT inh -10.
`CCOC(=O)C1CCN(C(c2cccc(F)c2)c2c(O)cc(C)n(Cc3ccco3)c2=O)CC1` (centres undefined) gave GLP1R cytotox -3%, GLS inhibitor 3% and GLP-1R inv ag -12%.
CCOC(=O)c1c(C)[nH]c(C)c1S(=O)(=O)NCC(=O)Nc1cccc(C#N)c1 was read as GLP1R cytotox -15%, GLS inhibitor -7% and GLP-1R inv ag -27%.
For CN1[C@@H]2CC[C@H]1CC(OC(c1ccccc1)c1ccccc1)C2 (some centres undefined) the results were GLP1R ag 6% and GLS inhibitor inconclusive.
`COc1ccc(CCC(C)N2CCC(CO)(Cc3ccccc3)CC2)cc1` (centres undefined) gave GLP1R cytotox 0%, GLP1R ag 7%, KCNH2 3.1 block -27, GLS inhibitor -2%, GLP-1R inv ag 7.9µM* and KCNH2 WT inh 13.
`Cc1ccc(-n2c(C)c(C)c3c(NCCN(C)C)ncnc32)cc1` gave GLP1R cytotox -2%, GLP1R ag -3%, KCNH2 3.1 block 19, GLS inhibitor 10%, GLP-1R inv ag 10µM* and KCNH2 WT inh 6.
Screening C[c-]1[c-](C)[c-](C)[c-](C)[c-]1C.[Fe].c1cc2nccc(N3CCCC3)[c-]2c1 (centres undefined) returned GLP1R cytotox -23%, GLP1R ag 3%, KCNH2 3.1 block 0, GLS inhibitor 13µM*!, GLP-1R inv ag 8% and KCNH2 WT inh 8.
Screening Cc1nc(N/N=C/c2ccccn2)sc1C returned GLP1R cytotox 3.5µM*, GLP1R ag -14%, KCNH2 3.1 block 6, GLS inhibitor 13%, GLP-1R inv ag 2.2µM* and KCNH2 WT inh 5.
Screening COc1cc(/C=N/NS(=O)(=O)c2ccc(C)cc2)ccc1OCc1cccc(C(=O)O)c1 returned GLP1R cytotox -1%, GLP1R ag -3%, KCNH2 3.1 block 2, GLS inhibitor 23%, GLP-1R inv ag 3.2µM* and KCNH2 WT inh 3.
Screening CC[C@H](CO)Nc1nc(Nc2cccc(Cl)c2)c2ncn(C(C)C)c2n1 returned GLP1R cytotox inconclusive, GLP1R ag -16%, KCNH2 3.1 block -4, GLS inhibitor -9%, GLP-1R inv ag inconclusive and KCNH2 WT inh 8.
CC(C)CC(c1nnnn1CC1CCCO1)N1CCN(c2cccc(Cl)c2)CC1 (centres undefined) was read as GLP1R cytotox -11%, GLP1R ag -7%, KCNH2 3.1 block -5, GLS inhibitor -11%, GLP-1R inv ag -24% and KCNH2 WT inh 1.
Screening CCCCNC(=O)C1CCN(c2nc3ccccc3nc2C(F)(F)F)CC1 returned GLP1R cytotox 4%, GLS inhibitor -15% and GLP-1R inv ag 5%.
Screening COC[C@@H](c1ccc(C(F)(F)F)cc1)N1CCN(C2(C)CCN(C(=O)c3c(C)ncnc3C)CC2)C[C@@H]1C returned GLP1R ag -4% and GLS inhibitor -1%.
For OCC1(CCc2ccccc2)CCN(Cc2ccc(OC(F)F)cc2)CC1 the results were GLP1R cytotox 4%, GLP1R ag 9%, GLS inhibitor 0%, GLP-1R inv ag inconclusive and KCNH2 WT inh -183*.
Screening Cc1nc(N2CCOCC2)c2c(C(=O)N3CCN(c4ccccc4F)CC3)c(C)oc2n1 returned GLP1R cytotox 15%, GLS inhibitor -6% and GLP-1R inv ag 11%.
